Screens as filed in PubChem BioAssay.
Compounds with a hit are over-represented: about 10% of the library has one in this group of screens.
GLS inh: qHTS for Inhibitors of Glutaminase (GLS). GLS enzymatic activity, qHTS titration. AID 624170, 2012. Potency, µM (titrated, usually from 45.5 µM), for the others: top-dose activity change, negative = inhibition, most hits filed as inhibitors. Glutaminase kidney isoform, mitochondrial (Homo sapiens), O94925. 410,000 tested, 0.21% active; further: on the % scale 0 is the no-effect control and ±100 the full control effect
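Coupled fluorescence readout: glutamate oxidase/HRP/Amplex Red detect glutamate formed by hKGA from L-glutamine (1 mM solution added). Buffer 45 mM KH2PO4 pH 8.2, 0.02% Tween-20; reads at t0 and 30 min RT.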
HP1b chromo inh: HTS for Inhibitors of HP1-beta Chromodomain Interactions with Methylated Histone Tails. AlphaScreen HP1-beta / biotin-H3K9me3 peptide binding. Potency, µM (top dose mostly 114 µM), for inactives: at the top dose activity change, negative = inhibition, hits mostly inhibitors. 390,000 tested, 0.56% active. AID 540317, 2011; further: nearly all actives have a fitted effect of over 70% in size
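Compound inhibition of the preformed complex between 50 nM HP1-beta and 50 nM biotinylated H3K9me3 peptide was read by AlphaScreen. Buffer was PBS pH 7.4 with 0.01% Tween-20. Incubations ran 30 min at room temperature, with 10 ug/mL donor/acceptor beads.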
BAZ2B inh: qHTS Assay for Inhibitors of BAZ2B. Bromodomain adjacent to zinc finger domain protein 2B (Homo sapiens), Q9UIF8. Potency, µM (highest dose often 114 µM), for inactives: at the highest dose activity change, negative = inhibition, most hits filed as inhibitors. AlphaScreen BAZ2B-H3K14Ac peptide displacement. 360,000 tested, 4.4% active. AID 504333, 2011; further: on the % scale 0 is the no-effect control and ±100 the full control effect; nearly all actives have a fitted effect of over 60% in size
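In this displacement format the biotinylated H3(5-23) peptide acetylated at Lys14 serves as ligand at 50 nM, with BAZ2B at 50 nM in PBS pH 7.4 containing 0.01% Tween-20. Donor and acceptor beads are 10 ug/mL final.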
JMJD2A Tudor inh: qHTS Assay for Inhibitors of JMJD2A-Tudor Domain; Lysine-specific demethylase 4A (Homo sapiens), O75164; AlphaScreen JMJD2A-Tudor / H3K4me3 peptide binding; Potency, µM (doses to about 114 µM), for inactives: at the top dose activity change, negative = inhibition, most hits filed as inhibitors; 390,000 tested, 4.4% active; AID 504339, 2011; further: on the % scale 0 is the no-effect control and ±100 the full control effect; nearly all actives have a fitted effect of over 50% in size
Target sequence (O75164 whole entry, looked up, the tested form may be a part): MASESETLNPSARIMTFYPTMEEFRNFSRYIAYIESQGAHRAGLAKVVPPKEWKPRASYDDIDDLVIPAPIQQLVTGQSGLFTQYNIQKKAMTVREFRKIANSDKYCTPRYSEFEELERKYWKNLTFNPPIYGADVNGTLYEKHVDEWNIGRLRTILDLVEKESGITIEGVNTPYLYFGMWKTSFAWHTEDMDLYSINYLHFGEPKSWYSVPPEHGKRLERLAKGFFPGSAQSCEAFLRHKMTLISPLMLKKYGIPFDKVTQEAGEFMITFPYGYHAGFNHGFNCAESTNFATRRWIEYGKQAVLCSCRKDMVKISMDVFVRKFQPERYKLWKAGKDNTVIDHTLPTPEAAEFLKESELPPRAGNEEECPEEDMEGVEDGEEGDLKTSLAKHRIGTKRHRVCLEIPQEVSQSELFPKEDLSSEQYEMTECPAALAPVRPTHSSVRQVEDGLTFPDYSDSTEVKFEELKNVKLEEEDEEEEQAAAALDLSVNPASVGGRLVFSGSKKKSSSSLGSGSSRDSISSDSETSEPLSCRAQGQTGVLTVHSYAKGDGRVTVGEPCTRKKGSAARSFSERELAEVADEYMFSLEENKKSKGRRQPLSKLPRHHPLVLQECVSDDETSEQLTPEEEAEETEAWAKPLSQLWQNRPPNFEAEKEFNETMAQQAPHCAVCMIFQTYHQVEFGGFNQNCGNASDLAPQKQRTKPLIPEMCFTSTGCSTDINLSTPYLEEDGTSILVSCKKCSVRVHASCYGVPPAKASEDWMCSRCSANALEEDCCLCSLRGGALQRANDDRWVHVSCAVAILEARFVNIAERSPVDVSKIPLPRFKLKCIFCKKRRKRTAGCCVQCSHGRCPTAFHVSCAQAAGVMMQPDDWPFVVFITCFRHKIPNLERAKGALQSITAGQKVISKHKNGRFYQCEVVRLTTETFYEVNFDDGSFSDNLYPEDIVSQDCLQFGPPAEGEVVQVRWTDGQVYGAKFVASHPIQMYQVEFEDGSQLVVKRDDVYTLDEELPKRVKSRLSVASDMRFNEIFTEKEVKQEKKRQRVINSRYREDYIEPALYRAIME
G9a block: qHTS Assay for Inhibitors of Histone Lysine Methyltransferase G9a. Histone-lysine N-methyltransferase EHMT2 (Homo sapiens), Q96KQ7. G9a H3K9 monomethylation, AlphaScreen, 2 h. Potency, µM (titrated, usually from 102 µM), for inactives: at the top dose activity, negative = inhibition, hits mostly inhibitors. 350,000 tested, 8.8% active. AID 504332, 2011; further: on the % scale 0 is the no-effect control and ±100 the full control effect; nearly all actives have a fitted effect of over 75% in size
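Chemiluminescent proximity detection of H3K9 monomethylation, read after 10 min bead incubation in the dark. Reaction: 20 nM G9a, 500 nM biotin-H3K9 peptide, 20 uM SAM cofactor, 2 h, room temperature, following 15 min enzyme-compound preincubation.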
* = called active by the depositor; ? = inconclusive; / = no result given; [ ] = dose if it differs, or a comment. The call rests on the fitted dose curve; in most records, active means well fitted curve in the direction sought with a large enough effect; inconclusive means small, poorly fitted or top-dose-only effect, or another doubt; inactive means no such curve, though single readings can be large; an effect the other way counts as inactive or inconclusive. Potency means the concentration at half of the fitted maximal effect.

SMILES	GLS inh	HP1b chromo inh	BAZ2B inh	JMJD2A Tudor inh	G9a block
O=C1NC(=Nc2ccccc2)S/C1=C\C=C\c1ccco1	0%	?	25µM*	50µM*	?
Cc1ccc(/C=N/Nc2cccc3cccnc23)c(O)c1	29%	19%	0%	?	18µM*
O=C(C[n+]1cc(-c2ccccc2)n2c1CCCCC2)c1ccc(Br)cc1	-4%	16%	-24%	-17%	50µM*
CSc1ccccc1NC(=O)c1ccc(N2CC3CC(C2)c2cccc(=O)n2C3)c(NC(=O)c2cccnc2)c1 (stereo not given)	1%	28%	-19%	-6%	71µM*
O=C(CCNC(=O)c1ccccc1)Nc1ccc(Cl)c(S(=O)(=O)N2CCCCC2)c1	-7%	27%	/	-6%	/
C[C@]12c3[nH]c4ccc(Cl)cc4c3CCN1C(=O)[C@@H](CC(=O)NCc1ccco1)C[C@@H]2C(=O)N1CCCCC1	13%	-8%	/	?	/
O=[N+]([O-])c1cc(-c2ccc(C(=S)N3CCOCC3)o2)ccc1Cl	-15%	10µM*	32µM*	40µM*	1.8µM*
CCOC(=O)/C(=N/Nc1ccccc1OC)N1CCCc2ccccc21	38%	41%	-16%	-3%	2.5µM*
CCn1ccc2cc(OC)ccc2c1=S	21%	7%	-1%	-27%	/
COc1ccc(/C(=N/O)C(C)(C)NO)cc1	24%	?	50µM*	40µM*	13µM*
C=CCCC(=O)N1C[C@H]2CON(C)[C@H]2C[C@H]1c1cccc(N2CCOCC2)c1	3%	/	/	/	/
Nc1nc(SCC(=O)N2CCN(c3ccccc3)CC2)n[nH]1	29%	39%	-18%	-1%	40µM*
C[C@]12CCC(=O)C=C1CC[C@@H]1C2[C@@H](O)C[C@@]2(C)[C@H]1CC[C@]2(O)C(=O)CO (stereo not given in full)	/	/	/	/	18%[12.7 µM]
CN(/N=C/c1cc(Cl)cc(Cl)c1O)c1c(Cl)cccc1[N+](=O)[O-]	-4%	?	10µM*	40µM*	/
COC(=O)c1ccc(OC(=O)CCc2cc(OC)c(OC)c(OC)c2)cc1	8%	62%	2%	3%	12%
CC[C@H](C)NC(=O)c1ccc(Cn2c(=S)[nH]c3c([nH]c4ccc(OC)cc43)c2=O)cc1	1%	-1%	71µM*	?	56µM*
COc1ccccc1C(=O)N(C)CC(=O)Nc1ccc(N2CCOCC2)cc1	23%	21%	1%	-15%	?
O=C(/C=C\c1ccccc1)Oc1cccc2cccnc12	1%	40%	40µM*	3%	23%
CCCCCC(=O)/C=C/C=C\CCCCCCCC(=O)O	/	/	/	/	19%[59 µM]
O=C(Nc1nnc(-c2ccco2)s1)C1CC1	8%	31%	?	?	50µM*
Cn1nnnc1SCC(=O)Nc1cc(S(=O)(=O)N2CCCCC2)ccc1Cl	-12%	7%	/	-2%	/
CC(C)CNC(=O)C1(C)CCCN1C(=O)c1cccnc1Oc1ccccc1 (stereo not given)	10%	/	/	/	/
COc1cnc(-c2ccccn2)nc1Sc1c(Cl)cccc1Cl	0%	19%	-7%	-40%	6%[12.7 µM]
CCc1ccccc1N(C)S(=O)(=O)c1ccc2c(c1)C(C)(C)C(=O)N2C	1%	17%	3%	7%	8%[59 µM]
COC(=O)c1ccccc1NC(=O)c1nc(-c2ccc(Cl)cc2)n2c1CCCCC2	-9%	31%	-5%	-26%	-39%[59 µM]
O=C(c1ccccc1)N1CCc2[nH]nc(-c3ccccc3)c2C1	2%	14%[57 µM]	-3%	-13%	71%
Cc1ccc2c(c1)C1C=CCC1C(C(=O)O)N2 (stereo not given)	/	/	6.3µM*	/	4µM*
N#C/C(=C/c1ccncc1)c1nc2ccccc2s1	4%	19%	?	-17%	-42%[59 µM]
CCOC(=O)c1csc(NC(=O)c2ccc3c(c2)OCCO3)n1	-11%	32%	2%	-18%	/
